Test results reported in PubChem BioAssay AID1159580 (chemical genetic matrix, 2015).
Screen size: about 5,500 compounds; about 2,000 (36%) were called active. Inconclusive results (about 18%) are left out. Cut-off read from the data, not from the text of the source: active = normalized growth mostly below about 0.91 (no sharp cut-off); inconclusive = no clear call, values can overlap the other calls; inactive = mostly above about 0.92. This is one part of the list.

Test: chemical genetic growth profiling, strain panel (AID 1159580);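 note: tested at 20 µM; growth read once vehicle control cultures reached saturation at 30 °C; 1 = growth at the plate median or of vehicle wells; lower values mean less growth of the strain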
Conditions: growth OD
[1] = S. cerevisiae deletion strains, locus YAL013W, strain DEP1, hits give low values
[2] = S. cerevisiae deletion strains, locus YAL040C, strain CLN3, hits give low values
[3] = S. cerevisiae deletion strains, locus YCL061C, strain MRC1 (second series), hits give low values
[4] = S. cerevisiae deletion strains, locus YDR363W, strain ESC2, hits give low values
[5] = S. cerevisiae deletion strains, locus YER002W, strain NOP16, hits give low values
[6] = S. cerevisiae deletion strains, locus YJR075W, strain HOC1, hits give low values
[7] = S. cerevisiae deletion strains, locus YMR307W, strain GAS1, hits give low values
[8] = S. cerevisiae deletion strains, locus YNL153C, strain GIM3, hits give low values
[9] = S. cerevisiae deletion strains, locus YNL175C, strain NOP13, hits give low values
[10] = S. cerevisiae deletion strains, locus YNL197C, strain WHI3, hits give low values
[11] = S. cerevisiae deletion strains, locus YNL224C, strain SQS1, hits give low values
[12] = S. cerevisiae deletion strains, locus YNL322C, strain KRE1, hits give low values
[13] = S. cerevisiae deletion strains, locus YOR083W, strain WHI5 (second series), hits give low values
[14] = S. cerevisiae deletion strains, locus YPL055C, strain LGE1, hits give low values
[15] = S. cerevisiae deletion strains, locus YBR229C, strain ROT2, hits give low values
[16] = S. cerevisiae deletion strains, locus YDL101C, strain DUN1, hits give low values
[17] = S. cerevisiae deletion strains, locus YDR150W, strain NUM1, hits give low values
[18] = S. cerevisiae deletion strains, locus YEL061C, strain CIN8, hits give low values
[19] = S. cerevisiae deletion strains, locus YGR078C, strain PAC10, hits give low values
[20] = S. cerevisiae deletion strains, locus YGR229C, strain SMI1, hits give low values
[21] = S. cerevisiae deletion strains, locus YHR030C, strain SLT2, hits give low values
[22] = S. cerevisiae deletion strains, locus YHR087W, strain rtc3, hits give low values
[23] = S. cerevisiae deletion strains, locus YJL187C, strain SWE1, hits give low values
[24] = S. cerevisiae deletion strains, locus YJR043C, strain POL32, hits give low values
[25] = S. cerevisiae deletion strains, locus YLR039C, strain RIC1, hits give low values
[26] = S. cerevisiae deletion strains, locus YLR058C, strain SHM2 (second series), hits give low values
[27] = S. cerevisiae deletion strains, locus YLR085C, strain ARP6, hits give low values
[28] = S. cerevisiae deletion strains, locus YLR262C, strain YPT6, hits give low values
[29] = S. cerevisiae deletion strains, locus YML094W, strain GIM5, hits give low values
[30] = S. cerevisiae deletion strains, locus YMR219W, strain ESC1, hits give low values
[31] = S. cerevisiae deletion strains, locus YMR263W, strain SAP30, hits give low values
[32] = S. cerevisiae deletion strains, locus YNL298W, strain CLA4 (second series), hits give low values
[33] = S. cerevisiae deletion strains, locus YNR030W, strain Alg12, hits give low values
[34] = S. cerevisiae deletion strains, locus YPL241C, strain CIN2, hits give low values
[35] = S. cerevisiae deletion strains, locus YPR135W, strain CTF4, hits give low values

Measured: normalized growth

N[C@@H](Cn1ccc(=O)[nH]c1=O)C(=O)O
inactive: [1] 0.988 | [2] 1.06 | [3] 1 | [4] 1 | [5] 0.995 | [6] 0.97 | [7] 0.978 | S. cerevisiae deletion strains, locus YNL128W, strain TEP1, hits give low values 1 | [8] 1.03 | [9] 0.995 | [10] 1 | [11] 1.01 | [12] 0.975 | [13] 1.01 | [14] 0.998

CCOC(=O)c1ccc(N2CC3CCCCN3C2c2ccc(Cl)c(Cl)c2)cc1 (stereo not drawn)
active: [28] 0.744
inactive: [1] 0.989 | [15] 0.974 | S. cerevisiae deletion strains, locus YCL061C, strain MRC1, hits give low values 0.991 | [16] 1 | S. cerevisiae deletion strains, locus YDL134C, strain PPH21, hits give low values 1.01 | [17] 0.992 | [18] 0.993 | [19] 0.992 | [20] 1 | [21] 0.971 | [22] 0.992 | [23] 0.982 | [24] 1.01 | [6] 0.998 | [25] 0.889 | [26] 0.997 | [27] 0.97 | [29] 0.972 | [30] 0.984 | [31] 0.976 | [8] 0.997 | [32] 1.02 | [12] 1 | [33] 0.997 | [14] 0.922 | [34] 0.987 | [35] 0.893 | S. cerevisiae strains, strain wild type, hits give low values 1.01

O=C(Cc1ccc(Cl)c(Cl)c1)N1CCCCC1CN1CCCC1 (stereo not drawn)
inactive: [2] 0.982 | [3] 1 | [17] 1.01 | [4] 1.01 | [5] 0.999 | [19] 1.01 | [20] 1.03 | [7] 0.999 | [8] 1.09 | [9] 1.02 | [10] 1.03 | [11] 0.999 | [12] 1.05 | [13] 1.05 | [14] 1.01

CCOC(=O)c1ccc(Oc2ncc(C(F)(F)F)cc2Cl)cc1
inactive: [1] 1.04 | [15] 0.995 | [16] 0.957 | [17] 1 | [18] 0.996 | [19] 0.993 | [21] 0.829 | [22] 0.987 | [24] 0.98 | [6] 0.917 | [25] 0.889 | [26] 0.975 | [27] 1.08 | [28] 0.862 | [29] 1.04 | [30] 0.992 | [31] 0.988 | [7] 0.68 | [8] 1.01 | [32] 0.985 | [12] 0.986 | [33] 0.974 | [14] 1.08 | [34] 0.862 | [35] 1.17

O=C(O)[C@H]1/C(=C/CO)O[C@@H]2CC(=O)N21
inactive: S. cerevisiae deletion strains, locus YAL021C, strain ccr4, hits give low values 0.992 | S. cerevisiae deletion strains, locus YAL026C, strain drs2, hits give low values 0.991 | S. cerevisiae deletion strains, locus YAL030W, strain snc1, hits give low values 0.992 | S. cerevisiae deletion strains, locus YBL061C, strain skt5, hits give low values 0.955 | S. cerevisiae deletion strains, locus YBR009C, strain hhf1, hits give low values 1.01 | S. cerevisiae deletion strains, locus YBR023C, strain chs3, hits give low values 0.978 | S. cerevisiae deletion strains, locus YBR171W, strain sec66, hits give low values 0.983 | S. cerevisiae deletion strains, locus YBR231C, strain swc5, hits give low values 1.02 | S. cerevisiae deletion strains, locus YBR279W, strain paf1, hits give low values 0.976 | S. cerevisiae deletion strains, locus YCL011C, strain gbp2, hits give low values 1.02 | S. cerevisiae deletion strains, locus YCL016C, strain dcc1, hits give low values 0.972 | S. cerevisiae deletion strains, locus YCL069W, strain vba3, hits give low values 0.986 | S. cerevisiae deletion strains, locus YCR088W, strain abp1, hits give low values 0.986 | S. cerevisiae deletion strains, locus YDL005C, strain med2, hits give low values 0.971 | S. cerevisiae deletion strains, locus YDL040C, strain nat1, hits give low values 0.982 | S. cerevisiae deletion strains, locus YDR001C, strain nth1, hits give low values 0.981 | S. cerevisiae deletion strains, locus YDR069C, strain doa4, hits give low values 1.01 | S. cerevisiae deletion strains, locus YDR137W, strain rgp1, hits give low values 0.982 | S. cerevisiae deletion strains, locus YDR159W, strain sac3, hits give low values 0.97 | S. cerevisiae deletion strains, locus YDR195W, strain ref2 0.96 | S. cerevisiae deletion strains, locus YDR297W, strain sur2, hits give low values 1 | S. cerevisiae deletion strains, locus YDR334W, strain swr1, hits give low values 0.988 | S. cerevisiae deletion strains, locus YDR335W, strain msn5, hits give low values 0.976 | S. cerevisiae deletion strains, locus YDR392W, strain spt3, hits give low values 0.883 | S. cerevisiae deletion strains, locus YEL003W, strain gim4, hits give low values 1 | S. cerevisiae deletion strains, locus YEL037C, strain rad23, hits give low values 0.985 | S. cerevisiae deletion strains, locus YEL061C, strain CIN8 (second series), hits give low values 0.986 | S. cerevisiae deletion strains, locus YER015W, strain faa2, hits give low values 0.996 | S. cerevisiae deletion strains, locus YER016W, strain bim1, hits give low values 0.957 | S. cerevisiae deletion strains, locus YER111C, strain swi4, hits give low values 0.973 | S. cerevisiae deletion strains, locus YER155C, strain BEM2 (second series), hits give low values 0.999 | S. cerevisiae deletion strains, locus YFR010W, strain ubp6, hits give low values 1.02 | S. cerevisiae deletion strains, locus YGL167C, strain pmr1, hits give low values 0.986 | S. cerevisiae deletion strains, locus YGL173C, strain kem1, hits give low values 0.997 | S. cerevisiae deletion strains, locus YGL227W, strain vid30, hits give low values 0.971 | S. cerevisiae deletion strains, locus YGL240W, strain doc1, hits give low values 1.01 | S. cerevisiae deletion strains, locus YGL253W, strain hxk2, hits give low values 0.959 | S. cerevisiae deletion strains, locus YHR013C, strain ard1, hits give low values 0.957 | S. cerevisiae deletion strains, locus YHR027C, strain rpn1, hits give low values 0.992 | [21] 0.964 | S. cerevisiae deletion strains, locus YHR079C, strain IRE1, hits give low values 0.959 | S. cerevisiae deletion strains, locus YHR142W, strain chs7, hits give low values 0.959 | S. cerevisiae deletion strains, locus YJL092W, strain hpr5, hits give low values 0.999 | S. cerevisiae deletion strains, locus YJL095W, strain BCK1 (second series), hits give low values 1 | S. cerevisiae deletion strains, locus YJL095W, strain BCK1, hits give low values 0.991 | S. cerevisiae deletion strains, locus YJL115W, strain asf1, hits give low values 0.983 | S. cerevisiae deletion strains, locus YJL129C, strain trk1, hits give low values 0.941 | S. cerevisiae deletion strains, locus YJL154C, strain vps35, hits give low values 0.982 | S. cerevisiae deletion strains, locus YJL164C, strain tpk1, hits give low values 0.993 | S. cerevisiae deletion strains, locus YJL166W, strain qcr8, hits give low values 1.03 | [23] 0.995 | S. cerevisiae deletion strains, locus YJR066W, strain TOR1, hits give low values 0.936 | S. cerevisiae deletion strains, locus YKL160W, strain elf1, hits give low values 0.955 | S. cerevisiae deletion strains, locus YKR026C, strain gcn3, hits give low values 0.99 | S. cerevisiae deletion strains, locus YKR091W, strain srl3, hits give low values 0.986 | S. cerevisiae deletion strains, locus YLL001W, strain dnm1, hits give low values 0.984 | S. cerevisiae deletion strains, locus YLL026W, hits give low values 0.987 | S. cerevisiae deletion strains, locus YLL041C, strain sdh2, hits give low values 1.02 | S. cerevisiae deletion strains, locus YLR027C, strain aat2, hits give low values 1 | S. cerevisiae deletion strains, locus YLR113W, strain HOG1, hits give low values 0.974 | S. cerevisiae deletion strains, locus YLR221C, strain rsa3, hits give low values 1.01 | S. cerevisiae deletion strains, locus YLR258W, strain gsy2, hits give low values 1 | S. cerevisiae deletion strains, locus YLR262C, strain YPT6 (second series), hits give low values 1.02 | S. cerevisiae deletion strains, locus YLR320W, strain mms22, hits give low values 1.01 | S. cerevisiae deletion strains, locus YLR342W, strain FKS1, hits give low values 0.965 | S. cerevisiae deletion strains, locus YLR357W, strain rsc2, hits give low values 0.931 | S. cerevisiae deletion strains, locus YLR370C, strain arc18, hits give low values 0.972 | S. cerevisiae deletion strains, locus YLR384C, strain iki3, hits give low values 0.98 | S. cerevisiae deletion strains, locus YML120C, strain ndi1, hits give low values 0.997 | S. cerevisiae deletion strains, locus YMR058W, strain fet3, hits give low values 0.993 | S. cerevisiae deletion strains, locus YMR125W, strain sto1, hits give low values 0.954 | S. cerevisiae deletion strains, locus YMR129W, hits give low values 0.981 | S. cerevisiae deletion strains, locus YMR205C, strain PFK2, hits give low values 0.99 | S. cerevisiae deletion strains, locus YMR231W, strain pep5, hits give low values 0.983 | S. cerevisiae deletion strains, locus YNL071W, strain lat1, hits give low values 0.996 | S. cerevisiae deletion strains, locus YNL183C, strain NPR1, hits give low values 0.952 | S. cerevisiae deletion strains, locus YNL209W, strain ssb2, hits give low values 0.98 | S. cerevisiae deletion strains, locus YNL248C, strain rpa49, hits give low values 0.935 | S. cerevisiae deletion strains, locus YNL322C, strain KRE1 (second series), hits give low values 0.973 | S. cerevisiae deletion strains, locus YNR049C, strain mso1, hits give low values 0.972 | S. cerevisiae deletion strains, locus YOR001W, strain rrp6, hits give low values 1.03 | S. cerevisiae deletion strains, locus YOR070C, strain gyp1, hits give low values 0.994 | S. cerevisiae deletion strains, locus YOR080W, strain dia2, hits give low values 0.988 | S. cerevisiae deletion strains, locus YOR083W, strain WHI5, hits give low values 0.909 | S. cerevisiae deletion strains, locus YOR106W, strain vam3, hits give low values 0.952 | S. cerevisiae deletion strains, locus YOR231W, strain MKK1, hits give low values 0.987 | S. cerevisiae deletion strains, locus YOR265W, strain rbl2, hits give low values 0.993 | S. cerevisiae deletion strains, locus YOR270C, strain vph1, hits give low values 1 | S. cerevisiae deletion strains, locus YOR290C, strain snf2, hits give low values 0.986 | S. cerevisiae deletion strains, locus YPL051W, strain arl3, hits give low values 0.979 | S. cerevisiae deletion strains, locus YPL078C, strain atp4, hits give low values 0.967 | S. cerevisiae deletion strains, locus YPL106C, strain sse1, hits give low values 0.979 | S. cerevisiae deletion strains, locus YPL240C, strain hsp82, hits give low values 1.01 | S. cerevisiae deletion strains, locus YPL256C, strain CLN2, hits give low values 0.959
